Test [1] deals with guinea pig Leukotriene B4 Receptor (LTB4), gene 100379538. Put plainly: NVS_GPCR_gLTB4: NovaScreen (NVS) G Protein-Coupled Receptor Assay for guinea pig Leukotriene B4 Receptor (LTB4) (AID 2283247). Put shortly: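 Radioligand displacement on guinea pig spleen membranes, filter-based scintillation counting 2 h after dosing. Primary duplicate single point at 25 uM; hits over threshold (e.g. 30% inhibition) run in concentration-response up to 50 uM, DMSO baseline.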

The test system of test [2] is rat Monoamine Oxidase, MAO-A, Central (MAOAC), gene 29253. The test can be described thus: NVS_ENZ_rMAOAC: NovaScreen (NVS) Enzymatic Assay for rat Monoamine Oxidase, MAO-A, Central (MAOAC) (AID 2283243).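 Further: potency refers to inhibition seen as signal drop below DMSO baseline.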 Put shortly:
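Inhibition of rat brain-derived MAO-A was read by scintillation counting after 1.5 h exposure. Compounds screened first at 25 uM in duplicate, then in dose series if active.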

Test [3] concerns the target rat Catechol-O-Methyl Transferase (COMT), Comt (gene 24267) (UniProt P22734). The test can be described thus: NVS_ENZ_rCOMT: NovaScreen (NVS) Enzymatic Assay for rat Catechol-O-Methyl Transferase (COMT) (AID 2283235). In outline:
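Cell-free enzyme activity with protein extracted from rat dorsal striatum, measured by HPLC with absorbance detection. Compounds screened at 25 uM in duplicate; actives then run in concentration-response up to 50 uM, loss of signal versus DMSO.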

Test [4] deals with human Serotonin, 5-Hydroxytryptamine Receptor 2A (5HT2A), HTR2A (gene 3356) (UniProt P28223). Put plainly: NVS_GPCR_h5HT2A: NovaScreen (NVS) G Protein-Coupled Receptor Assay for human Serotonin, 5-Hydroxytryptamine Receptor 2A (5HT2A) (AID 2283249). Put shortly:
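Human cortex membranes, cell-free radioligand binding; filter-based scintillation read 1.5 h after dosing. Duplicate screen at 25 uM first; displacement of specific binding (loss of signal) versus DMSO.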

Test [5] deals with human Serotonin, 5-Hydroxytryptamine Receptor 5A (5HT5A), HTR5A (gene 3361) (UniProt P47898). Put plainly: NVS_GPCR_h5HT5A: NovaScreen (NVS) G Protein-Coupled Receptor Assay for human Serotonin, 5-Hydroxytryptamine Receptor 5A (5HT5A) (AID 2283251). In outline: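 Cell-free radioligand displacement binding on HEK293-derived membrane protein, 1 h incubation, filter-based scintillation counting. Primary screen in duplicate at 25 uM, actives followed in concentration series; loss of signal fitted versus DMSO.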

The target of test [6] is guinea pig Opioid, Kappa 1 Receptor (OpiateK), OPRK1 (gene 100135587) (UniProt P41144). The test can be described thus: NVS_GPCR_gOpiateK: NovaScreen (NVS) G Protein-Coupled Receptor Assay for guinea pig Opioid, Kappa 1 Receptor (OpiateK) (AID 2283252).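 Further: radioligand displacement from kappa opioid receptor in guinea pig cerebellar membranes; active means reduced radioligand binding relative to DMSO.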 Put shortly:
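Guinea pig cerebellar membranes were incubated with a radioligand for 2 h after compound addition; bound radioactivity was read by filter-based scintillation counting. Loss of specific binding relative to DMSO baseline defined activity; primary screen at 25 uM in duplicate.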

Test [7] deals with human Serotonin, 5-Hydroxytryptamine Receptor 6 (5HT6), HTR6 (gene 3362) (UniProt P50406). Put plainly: NVS_GPCR_h5HT6: NovaScreen (NVS) G Protein-Coupled Receptor Assay for human Serotonin, 5-Hydroxytryptamine Receptor 6 (5HT6) (AID 2283253). Put shortly:
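Radioligand binding to 5HT6 in HEK293-derived membranes, cell-free, 1 h after dosing; bound ligand measured by filter-based scintillation counting. Primary screen in duplicate at 25 uM; actives retested in concentration series.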

Test [8] concerns the target human Adenosine A1 Receptor (AdoRA1), ADORA1 (gene 134) (UniProt P30542). Put plainly: NVS_GPCR_hAdoRA1: NovaScreen (NVS) G Protein-Coupled Receptor Assay for human Adenosine A1 Receptor (AdoRA1) (AID 2283254). Put shortly:
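Hum. cortical membranes + radioligand, cmpd 1 h; filtration, scintillation count. Readout = decrease vs DMSO. Primary 25 uM dup; hits → conc. series.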

Test [9] concerns the target human Serotonin, 5-Hydroxytryptamine Receptor 7 (5HT7), HTR7 (gene 3363) (UniProt P34969). Put plainly: NVS_GPCR_h5HT7: NovaScreen (NVS) G Protein-Coupled Receptor Assay for human Serotonin, 5-Hydroxytryptamine Receptor 7 (5HT7) (AID 2283255).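 Further: hits reduce specific radioligand binding relative to DMSO.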 Put shortly: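 Radioligand displacement on membranes from CHO cells expressing human 5HT7, 1 h incubation, filter-based scintillation counting. Primary screen used a single 25 uM concentration in duplicate; actives were followed up in concentration series.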

Test [10] addresses sheep Cyclooxygenase-1 (Cox1), PTGS1 (gene 443551) (UniProt P05979). Put plainly: NVS_ENZ_oCOX1: NovaScreen (NVS) Enzymatic Assay for sheep Cyclooxygenase-1 (Cox1) (AID 2283239).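 Further: actives reduce cyclooxygenase activity so potencies are for inhibitors.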 Put shortly:
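Tested in duplicate at 25 uM, then in concentration series if active, against seminal vesicle extract from sheep. Enzyme activity was measured colorimetrically at 0.66 hour and normalised to DMSO.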

Test [11] concerns the target rat Constitutive Nitric Oxide Synthase (CNOS), Nos1 (gene 24598) (UniProt P29476). Put plainly: NVS_ENZ_rCNOS: NovaScreen (NVS) Enzymatic Assay for rat Constitutive Nitric Oxide Synthase (CNOS) (AID 2283236). Put shortly:
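Enzyme activity in rat brain membrane preparation, read 1 h after dosing by filter-based radiometric scintillation counting. Primary screen in duplicate at 25 uM; actives (e.g., ≥30% inhibition) then run in concentration-response up to 50 uM.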

A short description of test [12]: NVS_GPCR_bNPY_NonSelective: NovaScreen (NVS) G Protein-Coupled Receptor Assay for bovine Neuropeptide Y (NPY) Receptor, Non-selective Binding (AID 2283245). Put shortly: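 Bovine hippocampal membranes incubated 1 hour with radioligand and test chemical. Bound ligand measured by filter-based scintillation counting. Single-concentration screen at 25 uM in duplicate, then concentration-response up to 50 uM.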

The test system of test [13] is guinea pig Muscarinic, Peripheral (Mperiperal) Receptor, Non-selective Binding, gene 100379235. The test can be described thus: NVS_GPCR_gMPeripheral_NonSelective: NovaScreen (NVS) G Protein-Coupled Receptor Assay for guinea pig Muscarinic, Peripheral (Mperiperal) Receptor, Non-selective Binding (AID 2283250). In outline: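 Guinea pig bladder membranes, radioligand binding read 1 h after dosing by filter scintillation counting; loss of signal vs DMSO. Primary duplicate screen at 25 uM, then concentration-response up to 50 uM.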

The target of test [14] is rat Monoamine Oxidase, MAO-B, Peripheral (MAOBP), Maob (gene 25750) (UniProt P19643). Put plainly: NVS_ENZ_rMAOBP: NovaScreen (NVS) Enzymatic Assay for rat Monoamine Oxidase, MAO-B, Peripheral (MAOBP) (AID 2283242).
Test [15] concerns the target rat Monoamine Oxidase, MAO-B, Central (MAOBC), Maob (gene 25750) (UniProt P19643). Put plainly: NVS_ENZ_rMAOBC: NovaScreen (NVS) Enzymatic Assay for rat Monoamine Oxidase, MAO-B, Central (MAOBC) (AID 2283238). In outline:
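Rat brain tissue extract served as the cell-free MAO-B source; enzyme activity was read by scintillation counting 1.17 hours after compound addition. Loss of signal versus DMSO baseline was fitted; primary single-concentration screen at 25 uM, follow-up concentration-response up to 50 uM.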

Test [16] concerns the target Adenosine receptor A1 (Bos taurus) (UniProt P28190). Put plainly: NVS_GPCR_bAdoR_NonSelective: NovaScreen (NVS) G Protein-Coupled Receptor Assay for bovine Adenosine Receptor (AdoR), Non-selective Binding (AID 2283244). Put shortly:
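Bovine striatal membranes, radioligand displacement binding, 1 h after dosing, filter-based scintillation counting. Screened in duplicate at 25 uM, then concentration-response up to 50 uM; loss of specific binding relative to DMSO.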

Test [17] concerns the target guinea pig Leukotriene D4 Receptor (LTD4), CYSLTR1 (gene 100135514) (UniProt Q2NNR5). The test can be described thus: NVS_GPCR_gLTD4: NovaScreen (NVS) G Protein-Coupled Receptor Assay for guinea pig Leukotriene D4 Receptor (LTD4) (AID 2283248). Put shortly: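 Radioligand displacement on guinea pig lung membranes, 1 h incubation, filtration and scintillation counting; DMSO as negative control. Duplicate 25 uM primary screen, then singleton concentration-response up to 50 uM.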

The subject of test [18] is bovine Angiotensin II Receptor Type 2 (AT2), gene 407157. The test can be described thus: NVS_GPCR_bAT2: NovaScreen (NVS) G Protein-Coupled Receptor Assay for bovine Angiotensin II Receptor Type 2 (AT2) (AID 2283240). In outline:
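Radioligand displacement on bovine cerebellar membranes, 1 hour incubation, filter-based scintillation counting; loss of signal vs DMSO. Duplicate single-point screen at 25 uM, then concentration-response to 50 uM maximum.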

Results filed as inconclusive are left out. Activity calls are given as the source filed them. How the source made its calls: active means hit-call score of the fitted dose curve at least 0.9, where 1 is the maximum; inconclusive means response in the unintended direction; inactive means score below 0.9.

human Serotonin, 5-Hydroxytryptamine Receptor 6 (5HT6), HTR6 (gene 3362), sequence (P50406 whole entry, looked up): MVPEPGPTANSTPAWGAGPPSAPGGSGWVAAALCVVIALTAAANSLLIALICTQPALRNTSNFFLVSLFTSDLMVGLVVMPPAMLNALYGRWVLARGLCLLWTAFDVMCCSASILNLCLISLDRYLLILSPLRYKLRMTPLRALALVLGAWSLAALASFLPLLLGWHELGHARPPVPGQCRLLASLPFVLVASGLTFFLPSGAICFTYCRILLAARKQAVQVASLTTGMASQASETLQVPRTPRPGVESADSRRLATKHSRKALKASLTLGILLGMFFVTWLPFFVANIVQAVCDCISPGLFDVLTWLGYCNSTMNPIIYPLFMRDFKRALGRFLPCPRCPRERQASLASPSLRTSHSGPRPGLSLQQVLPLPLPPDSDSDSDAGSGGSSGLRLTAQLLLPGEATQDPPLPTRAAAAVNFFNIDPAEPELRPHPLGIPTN
human Serotonin, 5-Hydroxytryptamine Receptor 5A (5HT5A), HTR5A (gene 3361), sequence (P47898 whole entry, looked up): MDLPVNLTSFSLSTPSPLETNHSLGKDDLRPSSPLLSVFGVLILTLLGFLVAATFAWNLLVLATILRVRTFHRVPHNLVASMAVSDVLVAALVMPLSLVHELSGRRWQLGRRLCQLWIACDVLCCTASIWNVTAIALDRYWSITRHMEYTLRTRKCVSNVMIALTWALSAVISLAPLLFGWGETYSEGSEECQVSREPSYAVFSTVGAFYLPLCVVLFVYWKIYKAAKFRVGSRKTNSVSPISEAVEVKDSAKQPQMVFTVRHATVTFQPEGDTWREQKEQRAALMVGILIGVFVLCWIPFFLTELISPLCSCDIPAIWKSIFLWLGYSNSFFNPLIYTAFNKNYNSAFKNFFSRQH
human Adenosine A1 Receptor (AdoRA1), ADORA1 (gene 134), sequence (P30542 whole entry, looked up): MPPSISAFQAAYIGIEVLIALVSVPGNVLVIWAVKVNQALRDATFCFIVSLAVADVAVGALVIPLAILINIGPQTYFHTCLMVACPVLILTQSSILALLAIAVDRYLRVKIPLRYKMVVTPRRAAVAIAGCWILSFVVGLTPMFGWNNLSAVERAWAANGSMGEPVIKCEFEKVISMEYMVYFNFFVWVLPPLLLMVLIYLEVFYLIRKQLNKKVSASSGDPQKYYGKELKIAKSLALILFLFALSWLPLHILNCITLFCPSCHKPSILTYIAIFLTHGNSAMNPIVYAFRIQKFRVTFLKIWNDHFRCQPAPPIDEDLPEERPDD
human Serotonin, 5-Hydroxytryptamine Receptor 7 (5HT7), HTR7 (gene 3363), sequence (P34969 whole entry, looked up): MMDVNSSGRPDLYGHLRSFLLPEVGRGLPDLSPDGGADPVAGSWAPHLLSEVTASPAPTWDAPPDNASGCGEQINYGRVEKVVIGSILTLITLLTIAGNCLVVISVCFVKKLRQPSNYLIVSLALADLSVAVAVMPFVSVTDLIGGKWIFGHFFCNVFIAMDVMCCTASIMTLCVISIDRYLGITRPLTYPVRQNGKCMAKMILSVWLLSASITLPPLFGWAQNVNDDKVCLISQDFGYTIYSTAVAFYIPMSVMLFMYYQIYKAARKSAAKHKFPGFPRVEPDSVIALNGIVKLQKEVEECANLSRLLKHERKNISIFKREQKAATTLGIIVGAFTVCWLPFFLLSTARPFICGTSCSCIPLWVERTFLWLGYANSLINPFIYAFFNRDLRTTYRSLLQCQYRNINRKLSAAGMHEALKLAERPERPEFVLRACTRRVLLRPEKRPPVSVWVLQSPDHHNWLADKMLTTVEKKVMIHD
human Serotonin, 5-Hydroxytryptamine Receptor 2A (5HT2A), HTR2A (gene 3356), sequence (P28223 whole entry, looked up): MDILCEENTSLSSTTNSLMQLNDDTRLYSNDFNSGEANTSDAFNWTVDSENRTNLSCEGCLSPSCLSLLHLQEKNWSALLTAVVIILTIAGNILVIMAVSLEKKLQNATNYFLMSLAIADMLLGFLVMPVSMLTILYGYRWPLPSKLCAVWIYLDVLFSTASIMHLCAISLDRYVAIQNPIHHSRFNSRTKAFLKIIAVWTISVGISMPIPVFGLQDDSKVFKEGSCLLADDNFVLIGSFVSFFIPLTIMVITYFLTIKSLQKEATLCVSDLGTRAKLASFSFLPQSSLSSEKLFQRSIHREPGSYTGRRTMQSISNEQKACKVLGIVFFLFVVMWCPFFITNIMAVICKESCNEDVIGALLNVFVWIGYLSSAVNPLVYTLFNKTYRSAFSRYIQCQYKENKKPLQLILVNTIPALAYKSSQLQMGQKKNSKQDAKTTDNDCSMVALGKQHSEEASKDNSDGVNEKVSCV
guinea pig Leukotriene D4 Receptor (LTD4), CYSLTR1 (gene 100135514), sequence (Q2NNR5 whole entry, looked up): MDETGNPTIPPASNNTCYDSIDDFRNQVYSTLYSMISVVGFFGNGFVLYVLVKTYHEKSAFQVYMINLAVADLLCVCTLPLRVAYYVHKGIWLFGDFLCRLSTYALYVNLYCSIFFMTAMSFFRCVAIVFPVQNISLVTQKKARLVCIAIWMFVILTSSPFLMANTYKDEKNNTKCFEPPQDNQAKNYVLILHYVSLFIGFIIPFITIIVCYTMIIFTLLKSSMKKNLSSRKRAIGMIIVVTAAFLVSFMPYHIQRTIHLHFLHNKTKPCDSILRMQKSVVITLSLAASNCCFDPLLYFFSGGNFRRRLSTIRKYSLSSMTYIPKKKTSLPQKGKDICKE
rat Monoamine Oxidase, MAO-B, Peripheral (MAOBP), Maob (gene 25750), sequence (P19643 whole entry, looked up): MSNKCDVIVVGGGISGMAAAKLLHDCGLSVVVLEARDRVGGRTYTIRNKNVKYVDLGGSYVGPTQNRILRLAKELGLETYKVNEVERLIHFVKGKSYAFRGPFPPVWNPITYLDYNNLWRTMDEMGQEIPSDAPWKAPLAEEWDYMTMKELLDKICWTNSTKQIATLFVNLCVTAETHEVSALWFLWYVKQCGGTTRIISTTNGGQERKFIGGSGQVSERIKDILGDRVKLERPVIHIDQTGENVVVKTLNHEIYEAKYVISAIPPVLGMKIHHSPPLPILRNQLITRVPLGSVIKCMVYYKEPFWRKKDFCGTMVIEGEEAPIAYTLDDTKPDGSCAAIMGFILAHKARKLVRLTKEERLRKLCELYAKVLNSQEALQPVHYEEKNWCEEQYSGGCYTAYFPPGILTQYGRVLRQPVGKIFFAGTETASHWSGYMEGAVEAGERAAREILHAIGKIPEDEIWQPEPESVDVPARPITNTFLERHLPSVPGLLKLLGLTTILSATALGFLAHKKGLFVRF
rat Catechol-O-Methyl Transferase (COMT), Comt (gene 24267), sequence (P22734 whole entry, looked up): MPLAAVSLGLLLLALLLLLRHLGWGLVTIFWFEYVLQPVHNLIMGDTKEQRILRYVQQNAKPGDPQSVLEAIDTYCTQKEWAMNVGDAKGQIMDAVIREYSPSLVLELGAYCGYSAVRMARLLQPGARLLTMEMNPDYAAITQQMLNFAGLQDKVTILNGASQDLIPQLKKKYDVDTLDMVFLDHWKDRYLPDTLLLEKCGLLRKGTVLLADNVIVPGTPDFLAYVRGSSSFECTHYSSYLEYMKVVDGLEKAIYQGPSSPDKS
Adenosine receptor A1 (Bos taurus), sequence (P28190 whole entry, looked up): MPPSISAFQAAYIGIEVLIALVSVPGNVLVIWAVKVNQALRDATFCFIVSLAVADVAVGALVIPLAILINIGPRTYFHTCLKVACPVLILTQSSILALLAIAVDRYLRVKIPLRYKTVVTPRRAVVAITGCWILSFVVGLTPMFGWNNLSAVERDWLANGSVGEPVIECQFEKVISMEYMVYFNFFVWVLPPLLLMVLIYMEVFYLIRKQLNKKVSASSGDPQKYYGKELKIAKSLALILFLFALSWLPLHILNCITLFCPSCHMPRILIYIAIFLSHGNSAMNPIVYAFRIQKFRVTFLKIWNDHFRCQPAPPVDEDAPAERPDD
sheep Cyclooxygenase-1 (Cox1), PTGS1 (gene 443551), sequence (P05979 whole entry, looked up): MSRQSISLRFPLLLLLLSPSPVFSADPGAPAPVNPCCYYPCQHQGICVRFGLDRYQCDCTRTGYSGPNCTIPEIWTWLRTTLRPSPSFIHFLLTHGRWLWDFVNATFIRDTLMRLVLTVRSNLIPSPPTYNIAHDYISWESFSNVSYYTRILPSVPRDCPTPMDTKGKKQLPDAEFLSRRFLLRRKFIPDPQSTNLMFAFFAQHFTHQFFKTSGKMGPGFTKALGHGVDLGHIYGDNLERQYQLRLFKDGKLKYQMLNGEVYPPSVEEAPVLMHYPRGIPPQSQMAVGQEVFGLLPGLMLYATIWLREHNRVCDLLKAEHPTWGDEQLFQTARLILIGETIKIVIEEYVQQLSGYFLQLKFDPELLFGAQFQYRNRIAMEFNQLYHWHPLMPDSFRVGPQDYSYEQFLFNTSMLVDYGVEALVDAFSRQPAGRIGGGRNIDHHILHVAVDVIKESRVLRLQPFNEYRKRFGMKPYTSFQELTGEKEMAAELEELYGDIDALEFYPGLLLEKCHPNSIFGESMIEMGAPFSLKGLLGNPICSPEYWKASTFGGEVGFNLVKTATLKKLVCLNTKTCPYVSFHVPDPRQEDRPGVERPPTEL
guinea pig Opioid, Kappa 1 Receptor (OpiateK), OPRK1 (gene 100135587), sequence (P41144 whole entry, looked up): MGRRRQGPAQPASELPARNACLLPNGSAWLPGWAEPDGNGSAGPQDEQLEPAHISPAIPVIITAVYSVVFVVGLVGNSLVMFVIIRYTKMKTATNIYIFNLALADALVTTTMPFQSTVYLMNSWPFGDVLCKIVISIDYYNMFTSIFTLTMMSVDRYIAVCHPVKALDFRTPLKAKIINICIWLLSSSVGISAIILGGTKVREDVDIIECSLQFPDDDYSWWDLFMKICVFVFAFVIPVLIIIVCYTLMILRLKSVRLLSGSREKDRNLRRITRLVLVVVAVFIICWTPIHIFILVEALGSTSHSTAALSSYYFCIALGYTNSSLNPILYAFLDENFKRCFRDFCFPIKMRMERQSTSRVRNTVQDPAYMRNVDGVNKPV
rat Monoamine Oxidase, MAO-B, Central (MAOBC), Maob (gene 25750), sequence (P19643 whole entry, looked up): as the sequence (P19643 whole entry, looked up) above

Broadly, the AC50 is the concentration at which the activity in the assay is half-maximal. Turning to `O=S(=O)(O)C(F)(F)C(F)(F)C(F)(F)C(F)(F)F`, the AC50 in [1] was 12.2 µM (active).
Consider `Nc1ccc(-c2ccc(N)cc2)cc1`, for which the AC50 in test [2] was 16.6 µM (active).
As to `CCC(C)(CC)c1cc(NC(=O)c2c(OC)cccc2OC)on1`, in test [3], the compound was classed as inactive.
With `Cc1cccc(C)c1N`, the result in test [4] was inactive.
With `CCC(C)(c1ccc(O)cc1)c1ccc(O)cc1`, the AC50 in test [1] was 6.38 µM (active); in test [5], 13.4 µM (active); in test [7], 6.29 µM (active); in [8], 25 µM (active); in [9] it was 15.9 µM (active). The compound was called inactive in test [6].
For `ClC(Cl)=C(c1ccc(Cl)cc1)c1ccc(Cl)cc1`, the compound was called inactive in test [10].
Take `CN(C)c1nc(=O)n(C2CCCCC2)c(=O)n1C`: in test [11], the result was inactive.
Consider `Cc1cc2c3c(c1)C(c1ccccc1)=N[C@@H](NC(=O)c1ccncc1)C(=O)N3CC2`, for which the call in [8] was inactive. Moreover, the concentration at half-maximal activity (AC50) in test [9] was 25 µM (active).
With `CCCCCCCCCC[N+](C)(C)CCCCCCCCCC`, the AC50 in [2] was 34 µM (active); in [12] it was 22.5 µM (active); in test [4], 5 µM (active); in test [13] it was 25 µM (active); in [5] it was 9.63 µM (active); in test [7], 13.9 µM (active). The AC50 in [9] is 5.73 µM (active).
For the compound `CCC(C)c1cc([N+](=O)[O-])cc([N+](=O)[O-])c1O` (configuration not stated), the AC50 in [3] was 1.1 µM (active). Also, the compound was called inactive in test [1].
For the compound `CCSC(=O)N(CC)C1CCCCC1`, the AC50 in test [14] was 32.8 µM (active).
Regarding `CO/C=C(/C(=O)OC)c1ccccc1COc1cccc(C(F)(F)F)n1`, the compound was called inactive in [12].
Regarding `CC(C)(c1ccccc1)c1ccc(O)cc1`, the compound was classed as inactive in test [15] and in [14]. For the same compound, the AC50 is 7.09 µM (active) in test [1], 25 µM (active) in [5], 4.96 µM (active) in test [7] and 9.28 µM (active) in test [8].
Take `O=C(O)C(F)(F)C(F)(F)C(F)(F)C(F)(F)C(F)(F)C(F)(F)C(F)(F)C(F)(F)C(F)(F)F`: the compound was called inactive in [16] and in test [17]. For the same compound, the figures for the AC50 in [1], in test [5] and in test [9] were 11.6 µM (active), 20.7 µM (active) and 16.4 µM (active), respectively.
As for `CCNc1nc(NC(C)C)nc(SC)n1`, in [18], the call was inactive. The concentration at half-maximal activity (AC50) is 13.4 µM (active) in [16] and 13.7 µM (active) in test [8].
As for `O=C(O)C(F)(F)C(F)(F)C(F)(F)C(F)(F)C(F)(F)C(F)(F)C(F)(F)C(F)(F)F`, the AC50 in test [1] is 25 µM (active); in [5], 17.7 µM (active). For the same compound, the result in [17] was inactive.

For the origin of these results see PubChem BioAssay (EPA / NIEHS).
